Measurements as given in PubChem BioAssay AID1159580 (chemical genetic matrix, 2015).
Out of some 5,500 compounds screened, about 2,000 (36%) were called active. Inconclusive results (about 18%) are left out. Cut-off read from the data, not from the text of the source: active = normalized growth mostly below about 0.91 (no sharp cut-off); inconclusive = no clear call, values can overlap the other calls; inactive = mostly above about 0.92. The list shows a part of the results.

Assay: chemical genetic growth profiling, strain panel (AID 1159580);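 note: tested at 20 µM; growth read once vehicle control cultures reached saturation at 30 °C; 1 = growth at the plate median or of vehicle wells; lower values mean less growth of the strain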
Conditions: growth OD

Measured: normalized growth

NC(=O)NCC(N)C(=O)O (stereo not drawn)
inactive: S. cerevisiae deletion strains, locus YBR021W, strain FUR4, hits give low values 1.06 | S. cerevisiae deletion strains, locus YBR229C, strain ROT2, hits give low values 1.01 | S. cerevisiae deletion strains, locus YCL029C, strain bik1, hits give low values 0.988 | S. cerevisiae deletion strains, locus YDL035C, strain GPR1, hits give low values 1.04 | S. cerevisiae deletion strains, locus YDL074C, strain BRE1, hits give low values 1.03 | S. cerevisiae deletion strains, locus YDL101C, strain DUN1, hits give low values 1.02 | S. cerevisiae deletion strains, locus YDL134C, strain PPH21, hits give low values 1.03 | S. cerevisiae deletion strains, locus YDL185W, strain tfp1, hits give low values 0.989 | S. cerevisiae deletion strains, locus YDL192W, strain arf1, hits give low values 1 | S. cerevisiae deletion strains, locus YDR101C, strain arx1, hits give low values 0.975 | S. cerevisiae deletion strains, locus YDR162C, strain NBP2, hits give low values 1.04 | S. cerevisiae deletion strains, locus YDR318W, strain mcm21, hits give low values 0.999 | S. cerevisiae deletion strains, locus YDR388W, hits give low values 0.983 | S. cerevisiae deletion strains, locus YDR502C, strain sam2, hits give low values 0.984 | S. cerevisiae deletion strains, locus YEL061C, strain CIN8, hits give low values 1.01 | S. cerevisiae deletion strains, locus YER110C, hits give low values 0.978 | S. cerevisiae deletion strains, locus YER155C, strain BEM2, hits give low values 1.01 | S. cerevisiae deletion strains, locus YER167W, strain BCK2, hits give low values 1.02 | S. cerevisiae deletion strains, locus YGL078C, strain dbp3, hits give low values 0.995 | S. cerevisiae deletion strains, locus YGL086W, strain mad1, hits give low values 0.994 | S. cerevisiae deletion strains, locus YGL248W, strain PDE1, hits give low values 1.02 | S. cerevisiae deletion strains, locus YGR078C, strain PAC10, hits give low values 1.03 | S. cerevisiae deletion strains, locus YGR135W, strain pre9, hits give low values 0.995 | S. cerevisiae deletion strains, locus YGR252W, strain gcn5, hits give low values 0.987 | S. cerevisiae deletion strains, locus YHR030C, strain SLT2, hits give low values 1.01 | S. cerevisiae deletion strains, locus YHR079C, strain IRE1 (second series), hits give low values 0.983 | S. cerevisiae deletion strains, locus YHR094C, strain hxt1, hits give low values 0.975 | S. cerevisiae deletion strains, locus YHR129C, strain ARP1, hits give low values 1.02 | S. cerevisiae deletion strains, locus YHR200W, strain rpn10, hits give low values 0.986 | S. cerevisiae deletion strains, locus YIL066C, strain RNR3, hits give low values 1.03 | S. cerevisiae deletion strains, locus YIL073C, strain SPO22, hits give low values 1 | S. cerevisiae deletion strains, locus YIL125W, strain kgd1, hits give low values 0.991 | S. cerevisiae deletion strains, locus YIR030C, strain dcg1, hits give low values 0.996 | S. cerevisiae deletion strains, locus YJL095W, strain BCK1, hits give low values 1.03 | S. cerevisiae deletion strains, locus YJL134W, strain LCB3, hits give low values 1.01 | S. cerevisiae deletion strains, locus YJL168C, strain set2, hits give low values 0.989 | S. cerevisiae deletion strains, locus YJL187C, strain SWE1 (second series), hits give low values 1.02 | S. cerevisiae deletion strains, locus YJR043C, strain POL32, hits give low values 1.04 | S. cerevisiae deletion strains, locus YJR075W, strain HOC1, hits give low values 1.02 | S. cerevisiae deletion strains, locus YKL009W, strain mrt4, hits give low values 1 | S. cerevisiae deletion strains, locus YKL068W, hits give low values 0.997 | S. cerevisiae deletion strains, locus YKL085W, strain MDH1 (second series), hits give low values 1.01 | S. cerevisiae deletion strains, locus YKL085W, strain MDH1, hits give low values 1.01 | S. cerevisiae deletion strains, locus YKL190W, strain CNB1, hits give low values 1.01 | S. cerevisiae deletion strains, locus YKR001C, strain vps1, hits give low values 0.989 | S. cerevisiae deletion strains, locus YLR039C, strain RIC1, hits give low values 1.08 | S. cerevisiae deletion strains, locus YLR058C, strain SHM2, hits give low values 1.02 | S. cerevisiae deletion strains, locus YLR102C, strain apc9, hits give low values 0.987 | S. cerevisiae deletion strains, locus YLR262C, strain YPT6, hits give low values 1.1 | S. cerevisiae deletion strains, locus YLR268W, strain sec22, hits give low values 0.983 | S. cerevisiae deletion strains, locus YLR330W, strain CHS5, hits give low values 1.01 | S. cerevisiae deletion strains, locus YLR342W, strain FKS1 (second series), hits give low values 1.03 | S. cerevisiae deletion strains, locus YLR371W, strain rom2, hits give low values 0.981 | S. cerevisiae deletion strains, locus YLR418C, strain cdc73, hits give low values 0.982 | S. cerevisiae deletion strains, locus YML016C, strain PPZ1, hits give low values 1.01 | S. cerevisiae deletion strains, locus YML032C, strain rad52, hits give low values 0.995 | S. cerevisiae deletion strains, locus YML124C, strain tub3, hits give low values 0.981 | S. cerevisiae deletion strains, locus YMR078C, strain ctf18, hits give low values 0.971 | S. cerevisiae deletion strains, locus YMR223W, strain ubp8, hits give low values 0.99 | S. cerevisiae deletion strains, locus YMR307W, strain GAS1, hits give low values 1.14 | S. cerevisiae deletion strains, locus YNL067W, strain RPL9B, hits give low values 1.01 | S. cerevisiae deletion strains, locus YNL153C, strain GIM3, hits give low values 1.01 | S. cerevisiae deletion strains, locus YNL233W, strain BNI4, hits give low values 1.03 | S. cerevisiae deletion strains, locus YNL250W, strain rad50, hits give low values 1.01 | S. cerevisiae deletion strains, locus YNL271C, strain bni1, hits give low values 0.982 | S. cerevisiae deletion strains, locus YNL298W, strain CLA4, hits give low values 0.994 | S. cerevisiae deletion strains, locus YNL307C, strain MCK1, hits give low values 0.991 | S. cerevisiae deletion strains, locus YNL322C, strain KRE1, hits give low values 1.01 | S. cerevisiae deletion strains, locus YNR052C, strain pop2, hits give low values 0.991 | S. cerevisiae deletion strains, locus YOL012C, strain htz1 0.762 | S. cerevisiae deletion strains, locus YOL147C, strain pex11, hits give low values 0.985 | S. cerevisiae deletion strains, locus YOR061W, strain CKA2, hits give low values 1.02 | S. cerevisiae deletion strains, locus YOR069W, strain VPS5, hits give low values 1.01 | S. cerevisiae deletion strains, locus YOR136W, strain idh2, hits give low values 0.985 | S. cerevisiae deletion strains, locus YOR144C, strain elg1, hits give low values 0.984 | S. cerevisiae deletion strains, locus YOR184W, strain ser1, hits give low values 0.989 | S. cerevisiae deletion strains, locus YOR316C, strain cot1, hits give low values 0.983 | S. cerevisiae deletion strains, locus YPR119W, strain clb2, hits give low values 0.987 | S. cerevisiae deletion strains, locus YPR141C, strain kar3, hits give low values 0.995 | S. cerevisiae deletion strains, locus YPR163C, strain tif3, hits give low values 0.985 | S. cerevisiae deletion strains, locus YPR167C, strain met16, hits give low values 0.989 | S. cerevisiae deletion strains, strain wtn01, hits give low values 0.989 | S. cerevisiae strains, strain wild type, hits give low values 1.02
